# Only a selection was taken, and hits are over-represented in it overall.
# TexasRed fluor = Texas Red fluorescence interference in TRb-SRC2 counter-screen; 280,000 compounds, 0.29% hits; AID 1479; TRb/SRC2 Texas Red total fluorescence interference; Potency, µM (series often up to 106 µM); active = well fitted curve in either direction with a large enough effect; inconclusive = small, poorly fitted or top-dose-only effect
#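 Human TRb ligand-binding domain at 0.6 uM with 20 nM Texas Red SRC2 peptide in Tris buffer containing 1 uM T3 and 5% DMSO, incubated with compound 5 h at ambient temperature. Total fluorescence (555/632 nm) calculated as parallel + 2 × perpendicular.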
# RGS12 GoLoco inh = RGS12 GoLoco-Gai1 interaction inhibition; AID 880; Gai1:RGS12 GoLoco peptide FP, rhodamine, 10 min; Potency, µM (series often up to 61.6 µM), hits mostly inhibitors; 230,000 compounds, 0.44% hits; active = well fitted inhibition curve with a large enough effect, not every such curve was filed as active; inactive = no such curve, though single readings can be large or run the other way; also: nearly all actives have a fitted effect of over 30% in size
# Target sequence (P63096 whole entry, looked up): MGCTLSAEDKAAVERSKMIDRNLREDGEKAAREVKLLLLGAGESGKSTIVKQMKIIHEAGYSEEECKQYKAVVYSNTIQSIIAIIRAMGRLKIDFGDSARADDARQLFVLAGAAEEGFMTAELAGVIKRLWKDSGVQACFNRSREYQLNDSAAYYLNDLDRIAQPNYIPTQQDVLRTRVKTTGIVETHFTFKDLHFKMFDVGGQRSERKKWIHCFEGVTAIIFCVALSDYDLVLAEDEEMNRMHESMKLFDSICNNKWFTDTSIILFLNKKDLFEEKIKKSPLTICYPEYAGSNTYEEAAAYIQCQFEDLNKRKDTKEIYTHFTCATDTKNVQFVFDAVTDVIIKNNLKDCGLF
# ERG Ets-DNA blk = blocks human ERG Ets domain binding to DNA; fluorescence polarization, His-ERG Ets domain / labelled DNA; Potency, µM (highest dose often 76.9 µM), most hits filed as inhibitors; 370,000 compounds, 0.028% hits; AID 624246; active = well fitted inhibition curve with a large enough effect in the polarisation, with a control signal flat; inconclusive = small, poorly fitted or top-dose-only effect, or effect the other way, or a change in a side signal; inactive = no such curve, though single readings can be large or run the other way; the % refers to the polarisation;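 also: polarization taken with two DNA probes labelled with fluorescein and Texas red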
#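 His-tagged ERG Ets domain (1 uM in the protein solution; 300mM KCl, 50mM Tris-HCl, 1mM EDTA, 1mM DTT, pH 7.5) received compound, then a probe mix of 5 nM fluorescein-DNA and 100nM Texas-615-DNA. Fluorescence polarization was read for both dyes.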
# CBFb-RUNX1 inh = blocks binding between human CBF-beta and RUNX1 | Q01196+Q13951 | AlphaScreen CBFb-His/RUNX1-biotin binding, biochemical | Potency, µM (series often up to 59.8 µM), most hits filed as inhibitors | 230,000 tested, under 10 active | AID 1477
#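 Bead-based AlphaScreen assay; binding partners His-tagged CBF-beta and biotinylated RUNX1 at 30 nM each. Compound exposure 15 min after a 20-min protein preincubation; bead step 90 min; all steps at room temperature.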
# TRb SRC2 PPI = disrupts binding of human TR beta to SRC2; AID 1469; Potency, µM (highest dose often 106 µM), hits mostly inhibitors; 280,000 compounds, 0.065% hits; TRbeta-SRC2 peptide binding, fluorescence polarization; receptor liganded with 1 µM T3; P10828; also: nearly all actives have a fitted effect of over 50% in size
#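 Polarization signal, normalized between peptide-alone and full complex controls, measured compound effects on T3-liganded human TRb LBD (0.6 uM) binding 20 nM Texas Red SRC2 peptide after 5 hr.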
# A number is an active result; - = inactive; ? = inconclusive; . = no result given; [ ] = remark or other dose. Unless noted, calls follow the shape of the dose curve; as a rule, active = well fitted curve in the direction sought with a large enough effect; inconclusive = small, poorly fitted or top-dose-only effect, or another doubt; inactive = no such curve, though single readings can be large; an effect the other way counts as inactive or inconclusive.
SMILES,TexasRed fluor,RGS12 GoLoco inh,ERG Ets-DNA blk,CBFb-RUNX1 inh,TRb SRC2 PPI
CC/C(=C/c1sc2ccc(C)cc2[n+]1CCCS(=O)(=O)[O-])SC,45µM[fluorescent],-,?,-,?
CCCCCCCC(=O)Oc1c(Br)cc(C#N)cc1Br,-,.,.,.,-
CC(C)c1ccc(N2C(=O)/C(=C/N(C)C)SC2=S)cc1,28µM[fluorescent],-,-,?,?
Fc1ccc(-c2cc(-c3ccc(F)cc3)c3c(n2)-c2cc(F)ccc2OC3)cc1,18µM[quencher],.,-,.,-
CCCOc1ccc(C(=O)CCN2CCCCC2)cc1,-,-,-,-,40µM
CCn1c(C)nc2cc(C(=O)NNC(=S)Nc3ccc(Cl)cc3Cl)ccc21,8.9µM[quencher],-,-,-,-
Cc1cc(NC(=O)Cn2c(=O)nc(-c3ccccc3F)c3cc(Cl)ccc32)ccc1Br,0.035µM[quencher],.,-,.,-
Cc1cccc(OCc2ccc(-c3nc(C#N)c(N4CCN(c5ccccc5)CC4)o3)o2)c1,6310µM[quencher],.,-,.,-
CCCCCCc1cc2cc(-c3nnc(-c4ccc(C)cc4)o3)c(=O)oc2cc1O,2512µM[quencher],.,-,.,-
CCOc1ccccc1NC(=O)COC(=O)Cc1ccsc1,.,.,-,.,.
COc1ccc2c3c(cccc13)C(=O)CC2,.,.,28µM,.,.
COC(OC)(C(=O)c1ccccc1)c1ccccc1,-,.,.,.,-
CCN1CCN(c2oc(-c3ccc(COc4ccccc4C)o3)nc2C#N)CC1,28µM[quencher],.,-,.,-
CCc1nc(SCc2ccccc2C#N)n[nH]1,.,.,-,.,.
Cc1cccn2c(=O)c(/C=C(\C#N)C(=O)NC3CCS(=O)(=O)C3)c(N3CC(C)OC(C)C3)nc12 (centres undefined),-,-,-,-,-
CC1C2(C)OC(=N)C(C#N)(C(C)O2)C1(C#N)C#N (centres undefined),-,25µM,?,-,?
Cc1ccc(C(=O)N2CC(=O)Nc3ccc(F)cc3C2c2ccccc2)cc1 (centres undefined),.,.,-,.,.
C[N+](C)(C)C/C=C1/COCO1,-,10µM,-,-,-
CCCCN(CCCC)CCNC(=O)c1cn(C)c2ccc(S(=O)(=O)N3CCOCC3)cc2c1=O,-,.,-,.,-
O=C(OCC1CCC2OC2C1)C1CCC2OC2C1 (centres undefined),-,.,.,.,-
Cc1ccc(C=C2C(=O)c3ccccc3C2=O)s1,45µM[fluorescent],-,?,?,?
O=C(/C=C/Nc1ccc(F)cc1F)c1cccs1,-,-,-,-,-
CCn1c(/C=C/N(C(C)=O)c2ccccc2)[n+](CC)c2ccc(Cl)cc21,-,1.8µM,-,-,-
CCCCOc1ccc(C(=O)CCN2CCOCC2)cc1,-,-,-,-,5.6µM
Cc1ccc(/C=[N+](\[O-])c2ccc(N(C)C)cc2)c2nsnc12,40µM[fluorescent],-,-,?,35µM
SMILES,TexasRed fluor,RGS12 GoLoco inh,ERG Ets-DNA blk,CBFb-RUNX1 inh,TRb SRC2 PPI
Cc1cn(C2CC(N=[N+]=[N-])C(CO)O2)c(=O)[nH]c1=O (centres undefined),-,-,.,-,-
C[n+]1cc(-c2ccccc2)n2c1CCCCC2,-,4.5µM,-,-,-
O=C(Nc1ccc(N2CCOCC2)cc1)Nc1ccc2nc(-c3ccco3)c(-c3ccco3)nc2c1,-,-,?,-,-
CN(C)c1nc(=O)n(C2CCC(O)CC2)c(=O)n1C (centres undefined),-,.,.,.,-
CSc1ccc(Cl)cc1,-,.,.,.,-
Cc1ccc(C(=O)c2cn(Cc3ccc(F)cc3)c3nc(C)ccc3c2=O)cc1,0.011µM[quencher],.,-,.,-
CCCCCCc1ccc(N)cc1,-,.,.,.,-
O=C(O)/C=C\c1c2ccc(=O)c(O)c-2oc2c(O)c(O)ccc12,.,0.89µM,.,.,.
Cc1cnc(CNc2ccnc(-c3c(C)noc3C)n2)cn1,.,-,.,.,.
Cc1noc(C)c1-c1nccc(NCc2ccccc2)n1,.,7.1µM,.,.,.
N#C/C(=C\c1ccc(N2CCOCC2)o1)c1ccccc1,?,7.1µM,.,?,-
O=C(CC(=O)c1c(F)cccc1Cl)c1ccccc1O,.,.,-,.,.
CC1OC2(C)OC(=N)C1(C#N)C(C#N)(C#N)C2c1ccccc1 (centres undefined),-,-,-,-,-
